WT yeast gro inh: growth inhibition of WT yeast, mitochondrial fusion screen; actives 2.1% (n = 190,000); mitochondrial fusion phenotypic screen, WT strain; inhibition, % at 10 µM; in the data active = inhibition above about 58%; tested in S. cerevisiae
Ins promoter up: MIN6 insulin promoter up-regulation. MIN6 insulin promoter-GFP reporter, high-content imaging; hits give high values. actives 0.3% (n = 190,000). AID 1625. z-score at 5 µM;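 active = z-score above 3 at 5 µM with at least 500 cells counted in the well; inconclusive = wells under 500 cells, flagged as cytotoxic or low count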
Insulin prom inh: TRM-6 insulin promoter activity inhibition. actives 0.9% (n = 130,000). TRM-6 cells (human fetal islet line), insulin promoter-eGFP reporter, imaging; reporter expression induced with tamoxifen. inhibition, % at 2 µM;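 active = inhibition above the mean plus 3 SD, with well images judged a real hit on visual review, cut at about 60% in these data, passing the limit was not always enough; inconclusive = inhibition over the cutoff but images rejected on review; inactive = inhibition not above the cutoff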
KCC2 mod: modulators of human KCC2 chloride dependent transport | Q9H2X9 | KCC2 cells, thallium flux FluoZin-2 fluorescence | B-score of Tl+ flux slope (higher = more flux/activation; lower = inhibition) at 10 µM | actives 2.2% (n = 190,000);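 active = thallium flux slope and its plate-corrected score both differing from the plate sample mean at a set confidence after two filtering rounds, in either direction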;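 note: slope of fluorescence scaled to starting intensity during 10 to 20 s after thallium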
Target sequence (Q9H2X9 whole entry, looked up): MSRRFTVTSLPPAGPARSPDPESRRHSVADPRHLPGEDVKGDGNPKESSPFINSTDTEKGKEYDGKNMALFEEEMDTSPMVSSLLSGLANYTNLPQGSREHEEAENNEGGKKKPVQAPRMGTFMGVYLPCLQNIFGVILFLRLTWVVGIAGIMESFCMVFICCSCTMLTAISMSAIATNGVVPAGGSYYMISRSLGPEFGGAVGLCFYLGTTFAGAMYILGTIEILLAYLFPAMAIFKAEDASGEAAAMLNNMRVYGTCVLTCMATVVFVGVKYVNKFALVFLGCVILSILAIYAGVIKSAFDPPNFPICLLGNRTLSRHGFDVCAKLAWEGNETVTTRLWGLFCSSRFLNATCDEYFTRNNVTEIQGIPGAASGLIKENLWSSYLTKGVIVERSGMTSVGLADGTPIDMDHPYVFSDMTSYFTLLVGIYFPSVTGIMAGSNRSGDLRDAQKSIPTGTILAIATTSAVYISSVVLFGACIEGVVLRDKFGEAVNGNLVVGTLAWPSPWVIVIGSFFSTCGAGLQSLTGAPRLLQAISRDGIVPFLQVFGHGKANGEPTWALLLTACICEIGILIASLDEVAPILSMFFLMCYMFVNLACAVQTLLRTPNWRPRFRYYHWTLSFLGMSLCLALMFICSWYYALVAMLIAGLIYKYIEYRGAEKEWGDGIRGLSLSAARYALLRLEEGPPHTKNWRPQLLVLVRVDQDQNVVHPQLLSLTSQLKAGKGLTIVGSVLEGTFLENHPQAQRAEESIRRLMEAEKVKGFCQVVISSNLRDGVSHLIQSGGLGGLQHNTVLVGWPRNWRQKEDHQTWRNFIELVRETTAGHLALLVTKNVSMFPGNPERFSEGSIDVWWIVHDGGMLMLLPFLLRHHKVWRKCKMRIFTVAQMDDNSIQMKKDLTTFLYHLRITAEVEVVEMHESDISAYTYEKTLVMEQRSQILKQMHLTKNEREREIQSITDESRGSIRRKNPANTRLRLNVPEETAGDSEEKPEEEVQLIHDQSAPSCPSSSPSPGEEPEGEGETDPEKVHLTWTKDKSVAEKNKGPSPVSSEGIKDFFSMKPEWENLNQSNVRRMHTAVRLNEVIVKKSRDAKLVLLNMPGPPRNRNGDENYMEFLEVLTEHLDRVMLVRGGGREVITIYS
Lmaj promast: reduces viability of Leishmania major promastigotes. resazurin fluorescence viability. inhibition, % at 10 µM. actives 9% (n = 200,000). AID 1063; in the data active = inhibition above about 50%;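 note: promastigotes grown with compound for 44 hours at 28 °C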
ROMK primary: modulates human ROMK potassium channel activity; actives 2% (n = 130,000); Tet-inducible ROMK, thallium flux fluorescence; actives lie on both sides; P48048; B-score at 10 µM;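 active = signal ratio slope over the read window, or its plate-corrected B-score, at least 3 SD from the plate mean, either direction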;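 note: B-score of the F/F0 ratio slope over 7 to 12 s after thallium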
* hit, by the source's call. Hits are enriched below; roughly 12% of the tested compounds scored in any of these assays.

COC(=O)[C@@H]1CC[C@H](C)[C@@H](c2ccc(C)cc2)N1C(=O)c1ccc(/C=N/OC[C@@H](O)[C@H]2O[C@@H]3OC(C)(C)O[C@@H]3[C@H]2O)cc1 was read as WT yeast gro inh -4, Ins promoter up -1.5, Insulin prom inh -52, KCC2 mod 0.34, Lmaj promast 33 and ROMK primary 1.6.
Screening COc1ccccc1-c1nnc(SCC(=O)c2ccc(C3CCCCC3)cc2)n1Cc1ccco1 returned WT yeast gro inh -15, Ins promoter up -0.4, Insulin prom inh 69 and Lmaj promast 25.
For O=[N+]([O-])c1ccc(Nc2c3ccccc3nc3ccccc23)cc1 the results were WT yeast gro inh 77*, Ins promoter up -0.84, Insulin prom inh 40, KCC2 mod -0.33 and Lmaj promast 57*.
`Cc1ccc(C(=O)Nc2ccc(C)c(S(=O)(=O)Nc3ccccc3Cl)c2)s1` gave WT yeast gro inh 70*, Ins promoter up 0.06, Insulin prom inh 36, KCC2 mod 0.52 and Lmaj promast 84*.
Cc1onc(-c2c(Cl)cccc2Cl)c1C(=O)N/N=C(\N)COc1ccc(Cl)cc1 was read as WT yeast gro inh -24, Ins promoter up 0.53, Insulin prom inh -23 and Lmaj promast 97*.
`O=C1NC2(CCCC2)N=C1c1ccc(F)cc1` gave WT yeast gro inh -5, Ins promoter up -0.77, Insulin prom inh 13, KCC2 mod -1.3, Lmaj promast 5 and ROMK primary 1.1.
Screening COc1cccc(CNc2nn[nH]n2)c1OC returned WT yeast gro inh -12, Ins promoter up 0.39, Insulin prom inh 6, KCC2 mod -0.0093, Lmaj promast -14 and ROMK primary 0.11.
For CCC(C)c1ccc(NC(=O)COc2c(F)c(F)c(C(F)(F)F)c(F)c2F)cc1 (centres undefined) the results were WT yeast gro inh 70*, Ins promoter up -0.36, KCC2 mod 0.37 and Lmaj promast -3.
`COc1ccc(-c2cc3nc(C)cc(N4CC(C)CC(C)C4)n3n2)cc1` (centres undefined) gave WT yeast gro inh 70*, Ins promoter up inconclusive, Insulin prom inh -27, KCC2 mod 0.39, Lmaj promast 16 and ROMK primary 0.82.
Screening CC(NC(=O)CC(c1ccccc1)c1cc(Cl)ccc1O)c1ccccc1 (centres undefined) returned WT yeast gro inh 28, Ins promoter up -0.58, Insulin prom inh -11, KCC2 mod -2.3, Lmaj promast 98* and ROMK primary 0.49.
For COc1ccccc1NC(=O)c1ccc(NC(=O)CSc2n[nH]c(N)n2)cc1 the results were WT yeast gro inh -8, Ins promoter up -0.15, Insulin prom inh 19, KCC2 mod 0.32, Lmaj promast 65* and ROMK primary 0.92.
CC(C)CC1NC2(C(=O)N(C)c3ccccc32)C2C(=O)N(C(C)C)C(=O)C12 (centres undefined) was read as WT yeast gro inh -7, Ins promoter up 0.64, Insulin prom inh -29, KCC2 mod -0.37 and Lmaj promast -4.
Screening CC(CN1CCCCC1)OC(=O)C(C)(c1ccccc1)c1ccccc1 (centres undefined) returned WT yeast gro inh 6, Ins promoter up -0.16, Insulin prom inh -8, KCC2 mod -0.52, Lmaj promast 100* and ROMK primary -1.5.
For CCCCN(C(=O)CSc1nnc(Nc2ccc(C)c(C)c2)s1)c1c(N)n(Cc2ccccc2)c(=O)[nH]c1=O the results were WT yeast gro inh 22, Ins promoter up 0.07, Insulin prom inh -60, KCC2 mod -0.46, Lmaj promast 2 and ROMK primary -2.5.
For CCCCc1ccc(-c2nc(NC(=O)C3C4CCC(O4)C3C(=O)O)sc2C)cc1 (centres undefined) the results were WT yeast gro inh 88*, Insulin prom inh 14, KCC2 mod -0.58 and Lmaj promast -5.
`COc1ccccc1CNC(=O)CSc1ccc(-c2ccncc2)nn1` gave WT yeast gro inh 14, Ins promoter up -0.81, Insulin prom inh 17, KCC2 mod 0.018, Lmaj promast 94* and ROMK primary -0.18.
Screening COCCNC(=S)N/N=C(\C)c1ccc(OC)cc1 returned WT yeast gro inh -4, Ins promoter up 0.99, Insulin prom inh 0, KCC2 mod -0.088, Lmaj promast -7 and ROMK primary -0.41.
For CCNC(=O)CC1C(=O)N(CC)C(=S)N1NC(=O)c1ccc(Cl)cc1 (centres undefined) the results were WT yeast gro inh 29, Insulin prom inh -68, KCC2 mod -1.1 and Lmaj promast 5.
Screening CCc1nnc(NC(=O)CSc2nnc(Cc3cc(=O)[nH]c(=O)[nH]3)n2-c2ccc(OC)cc2)s1 returned WT yeast gro inh -8, Ins promoter up 0.24, Insulin prom inh 78*, KCC2 mod 0.92, Lmaj promast -4 and ROMK primary 0.0037.
For O=C(CCCc1c[nH]c2ccccc12)Nc1ccc2ccccc2c1 the results were WT yeast gro inh 27, Ins promoter up 1.1, Insulin prom inh -20, KCC2 mod -0.29, Lmaj promast 52* and ROMK primary 0.11.
Cc1ccccc1C(=O)N/N=C/c1ccccn1 was read as WT yeast gro inh -17, Ins promoter up 0.05, Insulin prom inh 0, KCC2 mod -0.38, Lmaj promast -6 and ROMK primary 0.78.
`Cc1ccc(CNC(=O)C2CCN(S(=O)(=O)c3c(C)noc3C)CC2)cc1` gave WT yeast gro inh 19, Ins promoter up -0.27, Insulin prom inh -76, Lmaj promast 99* and ROMK primary 0.059.
O=C(CSc1cccc2cccnc12)N/N=C/c1ccc(O)cc1 was read as Ins promoter up 0.57 and KCC2 mod 0.84.
`Cc1ccccc1OCC(=O)Nc1ccccc1N1CCC(C)CC1` gave WT yeast gro inh 65*, Ins promoter up -0.77, Insulin prom inh -18, KCC2 mod 0.35 and Lmaj promast 9.
For Cc1ccc(-c2nc3c(=O)n(C)c4ccccc4c3o2)cc1 the results were WT yeast gro inh 3, Ins promoter up -1.6, Insulin prom inh -80, KCC2 mod -0.12 and Lmaj promast 63*.
Screening Cc1cc(C)cc(NC(=O)CSc2ncc(S(=O)(=O)c3ccccc3)c(=O)[nH]2)c1 returned WT yeast gro inh -2, Ins promoter up -0.03, Insulin prom inh -32, KCC2 mod -0.83, Lmaj promast 53* and ROMK primary -0.035.
`COc1ccc(C)cc1S(=O)(=O)N(CC(=O)Nc1ccc2c(c1)OCCO2)Cc1ccccc1` gave WT yeast gro inh 33, Ins promoter up -0.7, Insulin prom inh 17, KCC2 mod -2.4, Lmaj promast 74* and ROMK primary -0.035.
Screening COc1ccc(CN(C(=O)Cc2cccs2)C(C(=O)NC2CCCC2)c2ccncc2)cc1 (centres undefined) returned WT yeast gro inh 10, Insulin prom inh 0, KCC2 mod 0.34 and Lmaj promast 57*.
`CCCCCCOc1ccc(/C(N)=N/O)cc1` gave WT yeast gro inh -13, KCC2 mod 0.06, Lmaj promast 87* and ROMK primary -0.02.
For O=C(NCCCN1CCOCC1)c1ccccc1 the results were WT yeast gro inh -4, Ins promoter up -0.59, Insulin prom inh -32, KCC2 mod -0.35, Lmaj promast -5 and ROMK primary 0.044.
Screening CCNc1nc(NCC)nc(SCCOC(=O)COc2ccc(Cl)cc2Cl)n1 returned WT yeast gro inh 77*, Ins promoter up -0.55, Insulin prom inh -43, KCC2 mod -1.6 and Lmaj promast -3.
Screening O=C(Nc1ccc2c(c1)nc1n2CCN(Cc2ccccc2)C1)NC1CCCCC1 returned WT yeast gro inh 1, Ins promoter up -0.16, Insulin prom inh -54 and Lmaj promast 1.

Screening results (PubChem BioAssay)
